Cardiac RTF inh = cardiac RTF calcium desensitization; inhibition, % at 7.15 µM; IANBD-labeled cardiac RTF, Ca2+ fluorescence; AID 493244; actives 0.12% (n = 340,000); P19429+P45379;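 active means inhibition above the mean inhibition of all tested compounds plus 3 SD, cut at about 17% in these data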;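 further: assay run at fixed EC70 calcium of 1.6 mM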
RTF Ca sens act = cardiac RTF calcium sensitization; P19429+P45379; IANBD-labeled TnC RTF fluorescence at EC20 calcium; 0% EC20 calcium, 100% full calcium; activation, % at 7.2 µM; actives 0.24% (n = 340,000); AID 493008;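 active means activation above the mean over all tested compounds plus 3 SD, cut at about 30% in these data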;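 further: rise in fluorescence read as greater calcium sensitivity of cardiac thin filaments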
Myeloid diff 2 = myeloid differentiation induction; actives 1% (n = 360,000); calls only at 10 µM; AID 624256; ER-HoxA9 myeloid progenitors, lysozyme-GFP differentiation, flow cytometry;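 active means normalized GFP-positive differentiation at or above the plate's own cutoff, the solvent-only control mean plus 3 SD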;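 further: cells exposed to compound for four days before flow analysis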
CRFBP-R2 block = CRF-BP/CRF-R2 complex antagonism; HEK293 CRF-R2/CRF-BP, CRF-induced calcium fluorescence; AID 588475; inhibition, % at 11.8 µM; actives 0.59% (n = 350,000);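 active means inhibition of the ligand-induced calcium signal above about 50% at the single tested concentration, limit read from the data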
CRFBP-R2 agonist = CRF-BP/CRF-R2 complex agonism. HEK293 CRF-R2/CRF-BP, calcium dye fluorescence (FLIPR); percent of saturating CRF peptide response. activation, % at 13.2 µM. actives 0.46% (n = 350,000);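 active means activation of at least 50%, plus an integration ratio under a set limit after plate pattern correction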;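 further: plate controls were neutral control wells without compound for no effect and CRF at EC100 for full effect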
The depositor's hits bear a star; i = inactive; ? = inconclusive; · = not tested or not shown; + = active, no number. Compounds with a hit are over-represented: about 2.2% of the library has one in this group of screens.

SMILES	Cardiac RTF inh	RTF Ca sens act	Myeloid diff 2	CRFBP-R2 block	CRFBP-R2 agonist
CC(C)CN(C(=O)C(C)N1C(=O)c2ccccc2C1=O)c1c(N)n(Cc2ccccc2)c(=O)[nH]c1=O (stereo not drawn)	-3	-10	i	4	-1
N#C/C(=C/C1=C(N2CCOCC2)C(=C/c2ccc(Cl)cc2Cl)/CC1)C(=O)Nc1ccccc1F	1	7	+	-32	20
CCOC(=O)Cn1nc(C)c([N+](=O)[O-])c1C	-5	3	?	6	1
Cc1ccc(N(C(=O)CS(=O)CC(=O)Nc2ccc(F)cc2)C(C)C(=O)NC(C)(C)C)cc1 (stereo not drawn)	9	-6	i	6	-2
CC(=O)C1CCC2C3CC(O)C4=CC(=O)CCC4(C)C3C(=O)CC12C (stereo not drawn)	-4	-6	+	1	0
CN(Cc1ccc(C(F)(F)F)cc1)C(=O)C1CCC(=O)N(C2CC2)C1 (stereo not drawn)	10	-1	i	-3	1
Cc1cc(OCCOCCN(C)CCO)cc(C)c1Cl	0	0	i	14	0
CCCS(=O)(=O)NC(=O)C1(C)CCCN(C(=O)C(C)(C)Oc2ccc(Cl)cc2)C1 (stereo not drawn)	·	·	i	·	·
CC(=O)Nc1ccccc1OCC(O)CS(=O)(=O)c1ccc(C(F)(F)F)cn1 (stereo not drawn)	-7	-2	i	1	-1
CCN(C(=O)COC(=O)Cc1cccc2ccccc12)C1CCS(=O)(=O)C1 (stereo not drawn)	0	-2	i	122*	-1
CCN1CCN(CC(=O)Nc2cc(C)on2)CC1	4	1	i	-21	2
CC/C(=C(/CC)c1ccc(O)cc1)c1ccc(O)cc1	18*	-4	i	-8	0
Cc1ccc(-n2ncc3c2CCCC3NC(=O)CCc2cnccn2)cc1C (stereo not drawn)	0	-2	i	7	-2
CC(C)c1ccc(NC(=O)Nc2nc(C(N)COCc3ccccc3)cs2)cc1 (stereo not drawn)	·	·	i	·	·
CCCCn1c(N)c(N(Cc2ccccc2OC)C(=O)C(C)Oc2cccc(Cl)c2)c(=O)[nH]c1=O (stereo not drawn)	·	·	i	19	0
O=C(CNC(=O)[C@@H]1Cc2ccccc2CN1)Nc1ccc2c(c1)OCO2	5	-3	+	6	0
COc1cccc(-c2ccc3c(c2)O[C@H](CN(C)C(=O)c2ccccc2F)[C@H](C)CN([C@H](C)CO)S3(=O)=O)c1	·	·	i	16	0
COc1cc(CNc2ccccc2SC)cc(OC)c1OC	1	2	i	73*	-7
Cc1cccc(N/C=C/C(=O)c2ccc(Cl)cc2)c1	3	-1	i	20	-1
COc1ccc([N+](=O)[O-])cc1NC(=O)C(C)OC(=O)Cc1ccc(OC)c(OC)c1 (stereo not drawn)	-3	-7	i	17	0
Cc1nnc(SCC(=O)N(C)c2c(N)n(Cc3ccccc3)c(=O)[nH]c2=O)n1Cc1ccccc1	4	8	i	81*	2
O=C(NNC1=NCCC1)c1ccc(Br)cc1	-4	0	i	9	4
O=C(c1cccc(NS(=O)(=O)c2ccc(F)c(F)c2)c1)N1CCN(C(c2ccccc2)c2ccccc2)CC1	-8	8	i	62*	1
C#CCOCCOCCOCCNc1nc(N2CCN(C(=O)CCCCCCCCCCNC(=O)Cn3cc(C[C@@H](C)O)nn3)CC2)nc(N2CCN(C(=O)CCCCCCCCCCNC(=O)[C@@H](CCSC)n3cc(CCO)nn3)CC2)n1	-3	5	+	0	6
O=C(Nc1ccccc1Oc1cccnc1)C1CCCN(Cc2ccccc2O)C1 (stereo not drawn)	-2	0	i	99*	-4
SMILES	Cardiac RTF inh	RTF Ca sens act	Myeloid diff 2	CRFBP-R2 block	CRFBP-R2 agonist
Cc1cc(=O)[nH]c(Nc2ccccc2C)n1	-2	7	i	-2	2
Cc1ccc(N)c(C(=O)CCCCC(=O)O)c1	-9	4	+	-1	0
Cc1nc2ncnn2c(C)c1Cc1cccc(C(F)(F)F)c1	3	-5	+	0	0
O=c1[nH]c(=O)n(Cc2ccco2)c2c1C(C(F)(F)F)(C(F)(F)F)N=C(CCC1CCCCC1)N2	-1	3	i	-33	1
COc1cc(/C=c2\s/c(=C(/C#N)C(=O)N3CCCC3)n(-c3ccccc3)c2=O)ccc1O	-13	6	i	-44	67*
Cc1ccc(NC(=O)c2ccccc2NS(=O)(=O)c2ccc(F)cc2)cc1S(=O)(=O)N1CCCCC1	-5	6	i	98*	46
Cc1nc2ccccc2n1CC(O)COC1CCCCC1 (stereo not drawn)	7	1	i	53*	-2
Cc1ccc(NC(=O)CSc2nnc(Cn3cnc4ccccc43)o2)c(C)c1	12	1	i	59*	-3
O=C(Nc1ncc(Cc2ccc(SC(F)F)cc2)s1)c1ccc(OC(F)F)cc1	13	-5	i	-110	68*
CN(Cc1cccc(Cl)c1)C(=O)C1CCC(=O)N(C2CC2)C1 (stereo not drawn)	-2	-4	i	81*	0
CCOC(=O)c1cccc(NS(=O)(=O)c2ccc(NC(C)=O)cc2)c1	1	2	i	5	-2
Cc1[nH]c2ccccc2c1/C=C/c1cc[n+](C)cc1	-134	95*	+	-94	81*
O=C(NCc1ccco1)C1CC(c2ccccc2O)=NO1 (stereo not drawn)	0	4	i	-55	77*
N#C/C(=C\C1=C(N2CCOCC2)C(=C\c2ccc(Cl)cc2)/CC1)C(=O)Nc1ccccc1F	-12	13	+	-37	1
CC(=O)Nc1ccc(NC(=O)COc2ccc([N+](=O)[O-])cc2)cc1	-8	4	·	60*	-1
Cc1cccc(NC(=O)CSc2nnc(CNC(=O)c3ccco3)o2)c1	-8	-7	i	-5	0
Cc1ccc(N2C(=O)[C@@H]3[C@H](C2=O)C2CCCN2[C@@H]3C(=O)c2ccccc2)cc1 (stereo partly drawn)	-23	31*	i	-5	16
CC(C)(C)C(=O)/C=C(N)/C=C/c1ccccc1	-6	3	i	-4	0
N#Cc1cccc(NCC(=O)Nc2ccc3c(c2)OCCO3)c1	-4	-4	i	80*	-3
COc1cc(N)ccc1NC(=O)c1cc2ccccc2o1	-1	-1	i	-9	0
Cc1nnc(NC(=O)CSc2nnc(Cc3ccccc3)n2-c2ccccc2)s1	-4	5	i	81*	-3
COc1ccc(OC)c(/C=c2\sc3nc(-c4cccs4)nn3c2=O)c1	-2	50*	i	-217	175*
Cc1ccc(N(C(=O)Cn2nnc3ccccc32)C(C(=O)NCc2ccccc2)c2ccccn2)cc1 (stereo not drawn)	10	3	i	-6	-3
O=[N+]([O-])c1ccc(N2N=C(c3ccccc3)CC2c2ccccc2O)cc1 (stereo not drawn)	-53	47*	+	·	·
N/C(=N\OCC(=O)Nc1ccccc1)c1nonc1N	5	8	i	69*	-4
NNC(=O)c1sc(-c2ccc(Cl)cc2)cc1N	-3	-5	+	9	-2
CCN1CCN(C(=O)c2cc3c(-c4ccc(Cl)cc4)nn(C)c3s2)CC1	-2	3	+	-1	-1
CCc1sc(C(=O)NCCc2ccc(S(N)(=O)=O)cc2)cc1C	-2	-8	i	0	0
CN1CCCC1CCNc1ccc2sc3ccccc3c(=O)c2c1 (stereo not drawn)	-11	4	+	-35	38

Assay outcomes as filed in PubChem.
